Hits are enriched below; roughly 19% of the tested compounds scored in any of these assays.
HT1080NT lethal = qHTS for induction of synthetic lethality in tumor cells producing 2HG: qHTS for the HT-1080-NT fibrosarcoma cell line. hit rate 1.6% among 360,000. Potency, µM (series often up to 46.1 µM), for inactives: top-dose activity, negative = less viability, usual class: cytotoxic. HT-1080-NT fibrosarcoma viability, CellTiter-Glo ATP luminescence, 48 h;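 note: NT is the 2HG producing partner of a matched IDH1 knockdown line; potency is the fitted concentration of half-maximal effect; 0% = DMSO-treated cells and -100% = media-only wells without cells; nearly all actives have a fitted effect of over 55% in size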
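Luminescent CellTiter-Glo readout after 48 hours of compound exposure at 37 degrees C defined viability of HT-1080-NT cells. Activity was normalized to DMSO wells and cell-free media wells; concentration-response curves were fitted and assigned curve classes.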
uPA generation = qHTS for Inhibitors of Cell Surface uPA Generation. cell surface uPA generation assay, qHTS. Potency, µM (titrated, usually from 38.3 µM), inactives show at the top dose activity change, negative = inhibition, most hits filed as inhibitors. hit rate 0.31% among 330,000. AID 540303, 2011; active = well fitted inhibition curve with a large enough effect; inconclusive = small, poorly fitted or top-dose-only effect; inactive = no such curve, though single readings can be large or run the other way; tested in mouse RAW 264.7 cells; note: potency is the fitted concentration of half-maximal effect; nearly all actives have a fitted effect of over 55% in size
TDP1 cell noCPT = qHTS for Inhibitors of human tyrosyl-DNA phosphodiesterase 1 (TDP1): qHTS in cells in absence of CPT. hit rate 15% among 420,000. DT40 Tdp1-/- hTDP1 cells, no CPT, ATP luminescence, 48 h. AID 686978, 2013. Potency, µM (titrated, usually from 46.2 µM), inactives show at the top dose activity change, negative = growth inhibition, most hits filed as inhibitors; note: potency is the fitted concentration of half-maximal effect; nearly all actives have a fitted effect of over 55% in size
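DT40 Tdp1-/-;hTDP1 cells, no CPT (DMSO vehicle only), 400 cells/well; compounds pin-transferred; ≥48 hr, 37 °C; CellTiter-Glo 30 min RT dark, luminescence read.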
HT1080 IDH1KD tx = qHTS for induction of synthetic lethality in tumor cells producing 2HG: qHTS for the HT-1080-IDH1KD cell line; hit rate 2% among 360,000; HT-1080 IDH1 knockdown viability, ATP luminescence, 48 h; Potency, µM (highest dose often 46.1 µM), inactives show top-dose activity, negative = toxicity, most hits filed as cytotoxic; AID 686971, 2013;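 note: potency is the fitted concentration of half-maximal effect; 0% = DMSO wells and -100% = cell-free medium wells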
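Viability of IDH1-knockdown HT-1080 fibrosarcoma cells was assessed by CellTiter-Glo after 48 h at 37 °C with titrated compound; concentration-effect curves were classified by fit quality and response size.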
IL1B secr inh = qHTS for Inhibitors of Inflammasome Signaling: IL-1-beta AlphaLISA Primary Screen | AID 743279, 2014 | activity change, % at 57.5 µM | THP-1 LPS/ATP IL-1B secretion, AlphaLISA, 16 h; stronger effect = lower value | hit rate 4.7% among 360,000; in the data active = activity change below about -50%; inconclusive = mostly about -30% to -49%
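THP-1 cells pretreated 1 hr with compounds (up to 57.5 uM final), then stimulated with LPS (250 ng/mL final) plus ATP (1.25 mM final); secreted IL-1B measured by AlphaLISA after 16 hr, decreased signal indicating inhibition.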
DT40 TDP1 CPT = qHTS for Inhibitors of human tyrosyl-DNA phosphodiesterase 1 (TDP1): qHTS in cells in presence of CPT; chicken DT40 Tdp1-/-;hTDP1 cells + 20 nM CPT, ATP luminescence, 48 h; Potency, µM (highest dose often 46.2 µM), inactives show at the highest dose activity change, negative = growth inhibition, actives largely listed as inhibitors; hit rate 12% among 420,000; AID 686979, 2013; note: potency is the fitted concentration of half-maximal effect; nearly all actives have a fitted effect of over 55% in size
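Cell growth measured by CellTiter-Glo luminescence after a minimum 48 h, 37 C compound exposure with 20 nM CPT in Tdp1-knockout DT40 cells stably expressing hTDP1, seeded 400/well; qHTS titration format.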
Numbers without * were called inactive; ? = inconclusive; . = not tested or not shown; [ ] = remark or other dose. Unless noted, calls come from the whole dose curve; as a rule, active = well fitted curve in the direction sought with a large enough effect; inconclusive = small, poorly fitted or top-dose-only effect, or another doubt; inactive = no such curve, though single readings can be large; an effect the other way counts as inactive or inconclusive. Unless noted, % is set by controls: 0 for no effect and ±100 for the full control effect.

SMILES	HT1080NT lethal	uPA generation	TDP1 cell noCPT	HT1080 IDH1KD tx	IL1B secr inh	DT40 TDP1 CPT
OCC1OC(n2cnc3c(NCCc4ccccc4)ncnc32)C(O)C1O (stereo not given)	2.1µM*	-11%	-11%	?	-11	6%
CC(=O)c1sc(N/N=C\c2ccc(N(C)C)cc2)nc1C	4%	-6%	?	-7%	37	-8%
CCCCOc1ccc(C(=O)NCCc2csc3nc(-c4ccccc4F)nn23)cc1	.	.	?	.	.	26µM*
CC(NC(=O)C1CCOCC1)c1nnc2n1CCN(Cc1ccc3ccccc3c1)CC2 (stereo not given)	.	.	-16%	.	.	15%[9.04 µM]
O=C(Nc1ccc2oc(-c3ccncc3)nc2c1)c1ccc2c(c1)OCCO2	-9%	-3%	?	-1%	-2	?
C#CCn1c(S(=O)(=O)Cc2ccccc2Cl)nc(-c2ccccc2)c1-c1ccccc1	-1%	2%	?	-7%	?	18µM*
Cc1ccc(OC(C)C(=O)Nc2nonc2-c2ccc(Br)cc2)cc1C (stereo not given)	.	.	18µM*	.	.	?
COc1cc(Cl)ccc1OCc1cc(C(=O)N2CCCCC2c2cccnc2)no1 (stereo not given)	1%	-4%	?	5%	-11	5.8µM*
CCCCOc1cccc(C(=O)Nc2cccc3ccc(C)nc23)c1	.	.	23µM*	.	.	?
COc1ccc(S(=O)(=O)N(CCCN2CCOCC2)Cc2cccc(OC)c2OC)cc1	11%	-4%	-19%	1%	-22	-24%
COc1nnc(-c2ccc(C)c(S(=O)(=O)NC(C)C)c2)c2ccccc12	14%	4%	?	2%	0	-16%
Cc1cc(C)c(C(=O)c2ccc(C(=O)N3CCCCC3)cc2)c(C)c1	4%	2%	-8%	-22%	-1	-25%
CC(OC(=O)c1cc(=O)[nH]c2ccccc12)C(=O)Nc1ccccc1F (stereo not given)	4%	4%	-8%	6%	0	-8%
COc1cc(OC)cc(-c2c(Sc3ccccc3)c3cc(-c4ccc(OC)c(F)c4)ccc3n2C)c1	-3%	.	-7%	4%	0	-9%
O=C(NCc1ccccn1)C1CCN(C2CCN(Cc3cccc(F)c3)CC2)CC1	-14%	.	-1%	-13%	13	-19%
CCNC(=O)C1(C)CCCN(Cc2ccc3ccccc3c2Br)C1 (stereo not given)	?	.	18µM*	?	?	?
Cc1ccc2nc(-c3ccccn3)c(Nc3ccccc3C)n2c1	13µM*	-16%	10µM*	13µM*	72	16µM*
COC(=O)[C@@]12CCCCN1[C@H](c1ccc(-c3cccc(Cl)c3)c(OC)c1)[C@H]1C(=O)N(C)C(=O)[C@H]12	3%	17%	?	5%	-4	18µM*
O=C(Nc1ccc(F)cc1)c1cc(S(=O)(=O)Nc2ccc(F)cc2)cs1	?	-1%	29µM*	-28%	20	?
CCCCNC(=O)C1CC(=O)N(CCc2ccc(C)cc2)C1 (stereo not given)	17%	0%	1%	10%	15	24%
CC1(C(=O)NCc2cccc3ccccc23)CCN1C(=O)C1(c2ccccc2)CCCC1 (stereo not given)	?	.	21µM*	?	-52*	23µM*
O=S1(=O)C[C@H](N2CC[C@@H](O)C2)[C@@H](COCc2ccccc2)N1	10%	.	13%	-1%	11	4%
COc1ccc(N2C[C@H](CSC)[C@@H](CC(=O)Nc3ccc(Br)cc3)C2=O)cc1	-14%	.	21µM*	-25%	-23	?
CC(C)c1ccc(NC(=O)CSC2=Nc3ccccc3C3=NC(CCC(=O)NC4CCCCC4)C(=O)N23)cc1 (stereo not given)	.	.	23µM*	.	.	23µM*
CC(=O)Oc1cc2c(cc1Cl)C(c1cccs1)CC1(CC(C)(C)NC(=S)N1)O2 (stereo not given)	-16%	-9%	16µM*	-16%	24	8.2µM*
SMILES	HT1080NT lethal	uPA generation	TDP1 cell noCPT	HT1080 IDH1KD tx	IL1B secr inh	DT40 TDP1 CPT
Cc1ccccc1-c1nnn(CC(=O)NC(=O)NC2CCCC2)n1	0%	4%	-10%	1%	-54*	-5%
O=C(c1cc(-c2ccc3c(c2)OCO3)on1)N1CCN(c2ccc(F)cc2)CC1	-4%	.	-11%	13%	12	5%
O=C(Nc1sc2c(c1C(=O)NCC(O)CO)CCCC2)c1ccccc1 (stereo not given)	16%	1%	8%	11%	-2	21%
N#C/C(=C\c1ccc(-c2ccc(Br)cc2)o1)C(=O)NCCc1c[nH]c2ccccc12	-24%	-5%	?	-27%	-61*	?
COc1ccc(CCNC(=O)COC(=O)/C=C/c2cc(OC)c(OC)c(OC)c2)cc1OC	12%	-11%	?	2%	-9	?
Cc1cccc(OC(C)C(=O)Nc2nonc2-c2ccc(Br)cc2)c1C (stereo not given)	.	.	16µM*	.	.	26µM*
C=CCNc1nc(NCCNC(C)=O)c2sc(-c3ccccc3)cc2n1	?	.	?	-26%	-3	?
Cc1ccc(S(=O)(=O)N2CCN(C(=O)COC(=O)C3CCC3)CC2)c(C)c1	6%	4%	-8%	2%	10	-9%
OCCCn1c(CCCNc2nc(-c3cccc(Br)c3)cs2)nc2cc(Cl)c(N3CCCCC3)cc21	18µM*	-7%	16µM*	?	0	?
COc1ccc(-c2oc3ncnc(NCCCN(C)C)c3c2-c2ccc(OC)cc2)cc1	?	?	18µM*	?	-64*	?
CCOc1ccccc1C(=O)Nc1cccc(-c2ccc(N3CCOCC3)nn2)c1	-5%	-4%	16µM*	0%	-62*	?
CC(=O)Nc1ccc(OC(=O)c2ccc(Br)c([N+](=O)[O-])c2)cc1	11%	1%	-27%	?	-147*	-25%
CCN(c1ccccc1)S(=O)(=O)c1ccc(C(=O)Nc2cccc(NC(C)=O)c2)cc1	-5%	-2%	-21%	-6%	0	?
C=CCn1c(CSCc2ccccc2)nnc1SCC(=O)N1CCN(c2ccccc2)CC1	3%	-4%	15µM*	3%	0	?
CC(=O)O[C@@H](Cc1ccc(O)cc1)C(=O)CC(C)C	3%	.	-25%	-3%	33	-5%
Cc1nn2c(-c3ccccn3)ccnc2c1Cl	4%	0%	5%	5%	7	-3%

Compound activity (PubChem BioAssay)
